The whole screen tested about 320,000 compounds, of which about 1,400 (0.44%) were called active. The sample holds actives, similar compounds and a random draw of the others, so the mix is not that of the screen. A number with no mark means an inactive call.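 How the source made its calls: active means percent inhibition above a per-plate cutoff, the plate mean of test compounds plus 3 SD (cut at about 30% in these data); inactive means the rest.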

Among the data in PubChem BioAssay AID2280 (The Scripps Research Institute Molecular Screening Center, 2010) are inhibition values, retold here.

The target of this assay is Female germline-specific tumor suppressor gld-1 (Caenorhabditis elegans) (UniProt Q17339). Put plainly: small molecules blocking C. elegans GLD-1 RNA recognition – biochemical, fluorescence polarization, primary screen (AID 2280).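 Further: 0% = DMSO wells with GLD-1 and probe and 100% = wells lacking GLD-1.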 The conditions noted are these: purified GLD-1 + fluorescein TGE RNA, at 5.96 µM, stronger effect = higher value. In general terms: Fluorescence polarisation rises when a labelled molecule tumbles more slowly, as on binding a larger partner.
Chain of Female germline-specific tumor suppressor gld-1 (Caenorhabditis elegans) (Q17339 whole entry, looked up): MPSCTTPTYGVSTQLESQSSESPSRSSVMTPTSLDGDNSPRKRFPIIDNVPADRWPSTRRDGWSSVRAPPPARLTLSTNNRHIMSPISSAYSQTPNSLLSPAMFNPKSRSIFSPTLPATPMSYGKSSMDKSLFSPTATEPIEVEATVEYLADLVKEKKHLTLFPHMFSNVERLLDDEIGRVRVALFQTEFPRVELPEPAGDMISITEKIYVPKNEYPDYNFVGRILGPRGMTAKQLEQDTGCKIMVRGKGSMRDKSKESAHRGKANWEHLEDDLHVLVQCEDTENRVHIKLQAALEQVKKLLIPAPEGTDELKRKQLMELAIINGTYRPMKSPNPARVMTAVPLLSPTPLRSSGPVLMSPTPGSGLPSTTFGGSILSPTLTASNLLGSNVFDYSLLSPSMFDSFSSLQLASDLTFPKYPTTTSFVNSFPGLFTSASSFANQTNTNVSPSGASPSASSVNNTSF
On to `Cc1ccc(OCC(=O)Nc2ccc(C(=O)O)cc2NC(=O)COc2ccc(C)c(C)c2)cc1C`, for which the inhibition is 8.42%.
The result for `C=C1CCN([C@@H](Cc2ccccc2)C(=O)N2CCOCC2)S(=O)(=O)c2ccccc21` reads 39.9% (active).
On to `c1ccc(-n2nnnc2N2CCOCC2)cc1`, for which the inhibition was -16.6%.
Turning to `CCCn1c(C(C)Nc2nc(-c3ccc(C)cc3)cs2)nc2cc(Cl)c(N3CCCCC3)cc21` (stereo not given), the inhibition is 2.12%.
The figure for `COc1ccc(-c2onc3ccc(C(C)=O)cc23)cc1` is 169% (active); for `CC1CN(C(=O)CCC(=O)NCCCN2CCC(Cc3ccccc3)CC2)c2cc(Cl)ccc2O1` (stereo not given) it is 5.77%; for `Cc1ccc(-c2nnc(Nc3ccc(C(=O)N(C)C)cc3)c3ccccc23)cc1S(N)(=O)=O` it is 6.66%.
As to `N#CC1=C(N)C(C#N)(C#N)[C@H](c2ccsc2)[C@H]2COCC=C12`, the inhibition was 34.7% (active).
For the compound `COc1cc2c(cc1NC(=O)COC(=O)/C=C/c1ccccc1)oc1ccccc12`, the inhibition was 1.91%.
Regarding `O=C(NCC(c1cccs1)N1CCOCC1)c1cc(Cl)ccc1[N+](=O)[O-]` (stereo not given), the inhibition is 1.88%.
The figure for `Nc1nonc1-c1nc2ccccc2n1Cc1ccc(F)cc1` is 1.28%.
Take `NNC(=O)c1oc2nc(-c3ccccc3)cc(-c3ccco3)c2c1N`: the inhibition is -23.7%.
As for `N[C@@H](Cc1ccccc1)C(=O)N1CCOCC1`, the inhibition was 10.2%.
`CCCN(CC(=O)Nc1ccccc1OC)C(=O)CCC(=O)c1ccc(F)cc1`: the inhibition was 54.8% (active).
The figure for `O=C(CN1CCOC1=O)N1CCCC(Nc2ccc(F)c(F)c2)C1` (stereo not given) is -0.97%.
For the compound `Cn1cnnc1SCc1nnc(-c2ccccc2Br)o1`, the inhibition was -10.8%.
The result for `CCCn1c(C2CCCN2c2nc(-c3ccc(OC)cc3)cs2)nc2ccccc21` (stereo not given) reads 9.35%.
`C[C@H]1CN([C@@H](C)CO)C(=O)Cc2cc(NS(C)(=O)=O)ccc2O[C@@H]1CN(C)CC1CC1`: the inhibition was 0.15%.
The figure for `O=c1cc(CO)oc(C(Nc2cccc(C(F)(F)F)c2)c2ccccn2)c1O` (stereo not given) is 75.6% (active); for `O=S(=O)(NCc1cccnc1)c1ccc(Br)s1` it is 2.39%; for `Cc1cc(NC(=O)CSc2nc3c(cc2C#N)CCCCC3)no1` it is 6.13%.
The figure for `COc1ccc(OC)c(NC(=O)N[C@H](Cc2ccccc2)C(=O)NN)c1` is 6.48%.
The result for `O=C(NCCc1ccccc1)C1CCN(S(=O)(=O)c2ccc(Br)s2)CC1` reads 4.67%; that for `CC(C)(C)c1ccc(Cn2nnc3c(=O)[nH]c(C4CCCN(C(=O)c5ccco5)C4)nc32)cc1` (stereo not given), 4.28%.
For `CCCn1c(C2CCCN2c2nc(-c3ccc(C)cc3)cs2)nc2cc(Cl)c(N3CCCCC3)cc21` (stereo not given), the inhibition was 34.6% (active).
The result for `O=C(Nc1ccccc1)N1CCN(C(=O)Nc2ccccc2)CC1` reads 3.08%; that for `CC1CC(C)CN(S(=O)(=O)c2cccc(C(=O)N3C(=O)c4cccc(N)c4C3=O)c2)C1` (stereo not given), 31.4% (active).
The figure for `COc1ccc(C2C(C#N)=C(N)N(c3ncn[nH]3)C3=C2C(=O)CCC3)cc1` (stereo not given) is 2.28%; for `CC(C)N(C)C(=O)CCc1nnc(CCc2c[nH]c3ccccc23)o1` it is 7.03%; for `O=C(NCc1ccccn1)c1ccc2nc(-c3ccco3)c(-c3ccco3)nc2c1` it is 20.3%.
As to `COC(=O)CSc1nc2ccccc2c(=O)n1Cc1ccccc1`, the inhibition is -3.39%.
As to `O=S(=O)(c1ccc(Cl)s1)N1CCC2(CC1)OCCO2`, the inhibition was -2.17%.
As for `CC(C)N(C(=O)COC(=O)c1ccccc1C(=O)N1CCN(c2ccc(F)cc2)CC1)C(C)C`, the inhibition is 6.66%.
The figure for `COC(=O)CCCC1=CC2=CC(=O)C(C)(OC(=O)c3cccs3)C(=O)C2=CN1c1cccc(C#N)c1` (stereo not given) is 38.1% (active); for `Cc1cc(N2C(=O)C(O)=C(C(=O)c3ccc(C)o3)C2c2ccc(OCc3ccccc3)cc2)no1` (stereo not given) it is 12.7%; for `O=C(C1=C(O)C(=O)N(CCOCCO)C1c1ccccn1)c1cccs1` (stereo not given) it is 5.95%.
The figure for `O=[N+]([O-])c1cc(S(=O)(=O)Nc2cccc(Cl)c2)ccc1N=Nc1c(O)[nH]c2ccccc12` is 0.17%.
`COc1ccc(C)cc1S(=O)(=O)N1CCN(S(=O)(=O)c2cc(C(=O)O)ccc2C)CC1`: the inhibition was -3.62%.
As to `N#C/C(=C\c1ccccc1C(F)(F)F)C(=O)Nc1ccccc1F`, the inhibition was 0.78%.
In the case of `COc1cc(C2C(C(=O)c3ccco3)=C(O)C(=O)N2c2cc(C)on2)ccc1OCc1ccccc1` (stereo not given), the inhibition is -1.87%.
For the compound `NS(=O)(=O)c1ccc(NC(=O)COC(=O)c2c3c(nc4ccccc24)/C(=C\c2ccc4c(c2)OCO4)CCC3)cc1`, the inhibition was 105% (active).
The result for `COc1cccc(NC(=S)N(CCc2c(C)[nH]c3ccccc23)Cc2ccco2)c1` reads 2.83%; that for `O=C(COC(=O)c1cccc(Br)c1)Nc1cccc2c1C(=O)c1ccccc1C2=O`, 7.63%; that for `COc1ccc(Nc2ccc([N+](=O)[O-])cn2)cn1`, 44.7% (active).
The result for `CNC(=O)c1[nH]cnc1C(=O)N[C@@H](CC(C)C)C(=O)OCc1ccccc1` reads 10.1%; that for `COCCN(C(=O)c1ccccc1F)c1c(N)n(Cc2ccccc2)c(=O)[nH]c1=O`, 1.28%; that for `CCOC(=O)C(Cc1ccccc1)NC(=O)CCC(=O)c1ccc(OC)cc1` (stereo not given), 2.6%.
As to `CC(NC(=O)CSc1nc2c(cc1C#N)CN(C)CC2)c1ccccc1` (stereo not given), the inhibition is 35.9% (active).
As to `COc1cccc(-n2c(SCC(=O)NC3CCS(=O)(=O)C3)nc3ccccc3c2=O)c1` (stereo not given), the inhibition is 1.53%.
With `Nc1cccc2c1C(=O)N(Cc1nnc(-c3ccccc3Br)o1)C2=O`, the inhibition is 37% (active).
The figure for `Cc1csc(/N=C/N(C)C)c1C#N` is 7.85%.
The figure for `CCN1CCC2(CCN(Cc3cn[nH]c3-c3ccc(OC)c(F)c3)C2)C1` (stereo not given) is 6.39%.
Consider `C=CCSc1nnc2c(n1)-c1cccc3cccc-2c13`, for which the inhibition is -2.48%.
The result for `COC(=O)c1cc(C(=O)N(Cc2ccccc2)c2ccccn2)cc([N+](=O)[O-])c1` reads 3.82%.
For the compound `COC(=O)c1sccc1NN1C(=O)c2ccccc2C1=O`, the inhibition was 4.27%.
The figure for `Cn1nc(-c2ccccc2)c(CSc2cccc(Cl)c2)c1Cl` is 3.82%; for `Cc1ccc(/C=N/NC(=O)COc2ccccc2-c2ccccc2)cc1` it is 52.5% (active).
The result for `CC(C)c1ccc(C2C(C(=O)c3ccco3)=C(O)C(=O)N2CC2CCCO2)cc1` (stereo not given) reads 4.96%; that for `Cc1cc(=O)oc2cc(OCC3CC(c4ccccc4Cl)=NO3)ccc12` (stereo not given), 4.3%; that for `CC(c1cccnc1)N(CCN(C)C)C(=O)Nc1ccc(Cl)c(Cl)c1` (stereo not given), -1.61%.
The result for `COc1ccccc1C1CCN(c2ccc([N+](=O)[O-])cn2)CC1` reads 3.13%.
Turning to `COCCNC(=O)Nc1ccc2nc(-c3ccco3)c(-c3ccco3)nc2c1`, the inhibition is 69.3% (active).
The figure for `COC1=C(N2CCOCC2)C(=O)c2ccccc2C1=O` is 5.26%.
The figure for `COc1ccc(C(C)=O)cc1COC(=O)Cn1cnc2ccccc2c1=O` is -1.6%; for `O=C(CCN1CCc2ccccc2C(O)(c2ccccc2)C1)c1ccc2c(c1)OCCO2` (stereo not given) it is 8.71%.

By inhibition is commonly meant the relative decrease from the control value, in per cent.
